# ASK1 inh – ASK1 kinase inhibitors, primary screen, biochemical, AlphaScreen; AlphaScreen MKK6 phosphorylation by ASK1, luminescence; inhibition, % at 7.44 µM; hit rate 0.99% among 22,000; in the data active = inhibition above about 35%;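 note: 0% = median of compound wells and 100% = no enzyme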
# ULK1 inh – ULK1 kinase inhibitors, primary screen, biochemical, AlphaScreen | AID 1259251, 2017 | AlphaScreen Atg13 phosphorylation by ULK1, luminescence | inhibition, % at 5.96 µM | Serine/threonine-protein kinase ULK1 (Homo sapiens), O75385 | hit rate 1.9% among 30,000; in the data active = inhibition above about 43%;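 note: 0% = median of compound wells and 100% = no enzyme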
# Target sequence (O75385 whole entry, looked up): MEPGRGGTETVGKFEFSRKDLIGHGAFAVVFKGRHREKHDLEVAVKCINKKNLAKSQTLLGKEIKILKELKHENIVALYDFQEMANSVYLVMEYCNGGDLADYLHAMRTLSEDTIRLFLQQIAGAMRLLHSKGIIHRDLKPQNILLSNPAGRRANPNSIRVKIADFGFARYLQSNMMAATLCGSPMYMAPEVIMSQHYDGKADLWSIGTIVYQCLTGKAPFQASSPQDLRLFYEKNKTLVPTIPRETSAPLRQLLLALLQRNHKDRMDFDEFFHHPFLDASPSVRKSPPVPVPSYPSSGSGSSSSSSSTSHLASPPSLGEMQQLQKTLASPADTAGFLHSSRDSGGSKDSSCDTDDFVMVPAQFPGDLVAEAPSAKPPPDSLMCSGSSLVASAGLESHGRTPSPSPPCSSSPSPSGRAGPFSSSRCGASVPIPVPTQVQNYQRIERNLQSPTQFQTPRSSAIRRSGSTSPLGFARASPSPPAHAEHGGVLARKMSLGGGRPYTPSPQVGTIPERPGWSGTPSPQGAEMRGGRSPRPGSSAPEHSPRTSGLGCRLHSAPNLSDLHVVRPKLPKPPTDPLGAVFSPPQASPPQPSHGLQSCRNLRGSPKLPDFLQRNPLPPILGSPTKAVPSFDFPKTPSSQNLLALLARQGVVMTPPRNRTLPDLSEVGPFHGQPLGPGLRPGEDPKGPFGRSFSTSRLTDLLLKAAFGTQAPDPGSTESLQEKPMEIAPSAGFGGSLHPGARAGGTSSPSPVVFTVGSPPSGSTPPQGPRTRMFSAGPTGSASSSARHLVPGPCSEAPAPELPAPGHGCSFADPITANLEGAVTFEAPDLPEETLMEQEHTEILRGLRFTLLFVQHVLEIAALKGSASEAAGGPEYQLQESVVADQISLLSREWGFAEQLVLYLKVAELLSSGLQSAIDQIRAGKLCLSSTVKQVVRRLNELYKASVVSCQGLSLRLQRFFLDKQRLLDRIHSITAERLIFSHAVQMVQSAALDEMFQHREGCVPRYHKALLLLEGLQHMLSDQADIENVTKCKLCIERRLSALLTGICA
# * hit, by the source's call; x = no result given; ! = a repeat was not active. Compounds with a hit are over-represented: about 2.5% of the library has one in this group of screens.
SMILES,ASK1 inh,ULK1 inh
CN(C)CCNC(=O)c1ccccc1Nc1ccnc(Nc2ccc(N3CCOCC3)cc2)c1,-12.0,0.8
Nc1nc(Nc2ccccc2)cc(-c2ccc(C(=O)NC3CC3)cc2)n1,-1.8,6.2
O=C(NCc1nc2ccccc2[nH]1)c1cnc(Nc2ccc(N3CCOCC3)cc2)s1,12.6,8.5
CN1CCc2cccc3c2[C@H]1Cc1ccc(O)c(O)c1-3,x,46.4*
O=C1CCCN1CCCNc1nc(Nc2ccncc2)nc2nc[nH]c12,-10.7,55.3*
Fc1ccccc1-c1cc(N2CCN(c3ccccn3)CC2)nc(-c2ccncc2)n1,x,2.3
O=c1ccc(-c2ccc3cnc(Nc4ccc(-n5cnc(N6CCOCC6)n5)cc4)nc3c2)c[nH]1,-13.1,34.0
O=C1CCc2cc(S(=O)(=O)N3CCCNCC3)ccc2N1,-23.1,-7.8
COc1ccc(Nc2nccc(-c3cncc(N4CCOCC4)c3)n2)cc1OC,20.6,47.0*
N#Cc1cc(-c2ccnc(Nc3ccc(N4CCOCC4)cc3)n2)cc(N2CCNCC2)c1,34.8,77.6*
Cc1[nH]cnc1CN1CCc2c(c3ccccc3n2C)C1=O,x,78.4*
Cc1ccccc1OCc1nc2ccc(-c3cn[nH]c3)cc2c(=O)[nH]1,14.1,-14.0
N#Cc1cc(-c2ccnc(Nc3ccc(N4CCOCC4)cc3)n2)cc(N2CCOCC2)c1,31.0,3.1
CCN(CC)C(=O)C1CCCN(c2nccc(NCc3ccccc3)n2)C1 (stereo unspecified),1.6,0.1
CC(=O)c1cccc(-c2nc(Nc3ccc(N4CCOCC4)cc3)c3ncn(C(C)C)c3n2)c1,24.5,55.7*
O=C1CCCN1CCCNc1nc(Nc2ccccc2)nc2nc[nH]c12,-16.7,46.3*
Cn1ncnc1-c1ccccc1Nc1nc(Nc2ccc(N3CCOCC3)cc2)ncc1Cl,-8.0,78.0*
CC(C)(O)c1ccccc1CC[C@@H](SCC1(CC(=O)O)CC1)c1cccc(/C=C/c2ccc3ccc(Cl)cc3n2)c1,x,43.0*
c1ccc(CN2CCC(Nc3nccc(Nc4ccc(N5CCOCC5)cc4)n3)CC2)cc1,16.1,13.7
COc1ccc(-c2cccc3cnc(Nc4ccc(-n5cnc(N6CCOCC6)n5)cc4)nc23)cc1F,1.6,-15.4
Cc1cccc(OCc2nc3ccc(-c4ccnc(N)n4)cc3[nH]2)c1,7.7,67.6*
COc1cc(Nc2ncc(C)c(NC3CC3)n2)cc(OC)c1OC,19.8,64.7*
COC(=O)C(C)Sc1nc2c(c(=O)n(C)c(=O)n2C)n1Cc1ccccc1 (stereo unspecified),x,3.8
CCN(CC)c1nc(N)nc(Cl)n1,15.5,4.9
Cc1cnc(-c2ccc(N3CCOCC3)nc2)nc1Nc1ccc(N2CCOCC2)cc1,15.9,52.1*
SMILES,ASK1 inh,ULK1 inh
OC/C=C/c1ccccc1,x,0.3
O=C(/C=C/c1ccccc1)c1cccc(N2C(=O)C=CC2=O)c1,x,55.4*
Cc1nc2ccc(Nc3nccc(-c4cncc(N5CCOCC5)c4)n3)cc2o1,15.8,-13.8
CC(=O)c1cccc(-c2cccc(C(=O)NCc3nc4ccccc4[nH]3)n2)c1,-9.2,-9.0
CNC(=O)c1ncccc1Nc1cc(Nc2ccc3c(c2)CC(=O)N3)ncc1C(F)(F)F,23.4,10.8
CCCNc1cc(Cl)nc(N)n1,-28.1,0.6
CCCCCCCCCCCCCCCCN,x,-15.1
CCCCC(CC)COC(=O)C(C#N)=C(c1ccccc1)c1ccccc1 (stereo unspecified),x,-8.1
Cc1cccc(NC(=O)Nc2cnn(-c3cccc(C(=O)Nc4cc(C)c(C)c(C)c4)c3)c2)c1,-13.9,-16.4
Cn1cnc(-c2ccccc2Nc2nc(Nc3ccc(N4CCOCC4)cc3)ncc2Cl)n1,11.1,-11.5
CC(C)n1cnc2c(Nc3ccccc3)nc(Nc3ccccn3)nc21,-3.9,48.7*
c1cncc(-c2cc(NC3CC3)nc(-c3cccnc3)n2)c1,x,0.1
Cc1nn(C)c(C)c1-c1cc(Nc2ccc(Oc3ccccc3)cc2)nc(N)n1,1.3,2.8
CN(C)c1cccc(Nc2nc(C(=O)NCc3ccccc3)cs2)c1,23.7,30.3
COc1cc(Nc2cc(C)nc(-c3ccc(C(=O)NC4CC4)cc3)n2)cc(OC)c1OC,3.2,-9.4
CN(C)c1cccc(Nc2nc(NCc3cccnc3)c3ncn(CCN4CCCC4=O)c3n2)c1,-57.9,30.7
CN1CCN(C(=O)c2ccc(-c3nc(NC4CCN(Cc5ccccc5)CC4)c4ncn(C5CCCCC5)c4n3)cc2)CC1,-13.1,2.2
CCN(CC)C(=O)C1CCCN(c2nc3c(NCc4nc5ccccc5[nH]4)ncnc3n2C(C)C)C1 (stereo unspecified),-5.0,7.7
CNC(=O)c1cc(F)ccc1Nc1cc(Nc2ccc3c(c2)NC(=O)C3)ncc1C(F)(F)F,1.2,63.9*
CCN(CC)CCCC(C)Nc1c2ccc(Cl)cc2nc2ccc(OC)cc12 (stereo unspecified),x,3.5
c1cc(Cn2cncn2)cc(Nc2nccc(-c3cncc(N4CCOCC4)c3)n2)c1,0.7,55.4*
COc1cccc(CNC(=O)c2c(C)nc3ccc(-c4ccnc(N)n4)cn23)c1,4.8,11.1
CC(=O)Nc1ccc(Nc2ccnc(-c3c(C)nn(C)c3C)n2)cc1,-6.0,-1.0
CC(=O)c1nc(Nc2ccc(-n3cnc(C)n3)cc2)ncc1Cl,5.5,33.8
CC(CNc1nccc(Nc2ccncn2)n1)c1cccs1 (stereo unspecified),10.3,44.1*
SMILES,ASK1 inh,ULK1 inh
N#Cc1ccccc1Nc1cc(NC(=O)Cc2ccc(F)cc2)ncc1C(F)(F)F,13.7,-2.8
CN(Cc1ccccc1)C(=O)Nc1ccc(-c2cn[nH]c2)cc1OCCN1CCOCC1,-13.2,1.8
Nc1cccc(-c2cc(NCc3cccnc3)nc(N)n2)c1,-2.8,55.4*
O=C(Cc1cn(-c2ccc(Oc3ccccc3)nn2)c2ccccc12)NC1CC1,12.2,24.4
Fc1cc(N2CCOCC2)ccc1Nc1nccc(-c2cncc(N3CCOCC3)c2)n1,14.6,29.6
COc1ccc(-c2ncc(C)c(Nc3ccccc3)n2)cn1,10.8,-23.8
COc1cc(OC)nc(Oc2ccccc2/C=N/NC(N)=S)n1,x,2.4
Cc1cnc(Nc2ncccn2)nc1NC1CC1,-21.5,15.8
CC(C)c1ccc(-n2cc(-c3ccc(C(=O)N4CCCC4)cn3)cn2)cc1,x,-4.3
COc1ccc(-c2cnc3cccc(N(c4ccccn4)c4ccccn4)c3c2)cc1,-0.9,-2.7
Cc1cc(-c2nc(Nc3ccc(-n4cnc(N5CCOCC5)n4)cc3)ncc2Cl)no1,-34.6,44.4*
COC(=O)c1ccc(/C=C/C(=O)c2ccc3c(c2)OCCO3)cc1,x,43.3*
CNC(=O)c1cc(N2CCOCC2)ccc1Nc1cc(Nc2ccc3c(c2)CC(=O)N3)ncc1C(F)(F)F,-0.1,82.4*
c1ccc(CNc2nc(Nc3ccncn3)nc3c2ncn3-c2ccsc2)cc1,-5.4,-3.1
c1cncc(CNc2nc(-c3ccc(N4CCOCC4)nc3)nc3c2ncn3C2CCCCC2)c1,8.1,-20.4
COc1cccc(CNC(=O)c2c(C)nc3ccc(-c4ccc5nc(C)c(C(=O)NCc6cccc(OC)c6)n5c4)cn23)c1,41.9*,7.6
Cc1cnc(-c2ccc(N3CCOCC3)nc2)nc1NCCN(C(C)C)C(C)C,-1.6,2.1
CC(C)[C@@H](O)C(=O)N[C@H]1CC[C@@H](C(=O)Nc2ccc3[nH]ncc3c2)C1,13.2,1.3
